According to PubChem BioAssay (NCATS):
Results filed as inconclusive are left out. Active and inactive are the calls of the source. Calls come from the whole dose curve; as a rule, active = well fitted inhibition curve with a large enough effect; inconclusive = small, poorly fitted or top-dose-only effect; inactive = flat fitted curve, though single readings scatter.

Experiments:
CRL-7250 = normal cell line; assay: Cytotoxic Profiling of Annotated Libraries Using Quantitative High-Throughput Screening (AID 1296008); details: Five cell lines viability, CellTiter-Glo ATP luminescence, 48-72 h; hits give low values; for max response: % is set by controls: 0 for no effect and ±100 for the full control effect
In short: (§1)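 Cells exposed to compounds for 48 or 72 hr at 37 degrees Celsius. Viability read as ATP-coupled luminescence with CellTiter-Glo after 10 min at room temperature.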

HEK293 = assay: as above; details: Five cell lines viability, CellTiter-Glo ATP luminescence, 48-72 h; hits give low values
In short: as §1

HaCat [1] = assay: as above; details: Five cell lines viability, CellTiter-Glo ATP luminescence, 48-72 h; hits give low values
In short: as §1

KB-3-1 = assay: as above; details: Five cell lines viability, CellTiter-Glo ATP luminescence, 48-72 h, hits give low values
In short: as §1

NIH3T3 = assay: as above; details: Five cell lines viability, CellTiter-Glo ATP luminescence, 48-72 h; hits give low values
In short: as §1

HACAT [2] = assay: qHTS assay to identify novel small-molecules to repurpose for Merkel cell carcinoma treatment (AID 1296009); details: MCC and control cell lines, CellTiter-Glo viability, 72 h; at 44.8 µM (top of the series) unless noted
In short: (§2)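 CellTiter-Glo luminescence after 72 hr compound exposure at 37 degree celsius gave cell viability. Libraries NPC and MIPE were run as 8- and 11-point dose responses; RLUs normalized to DMSO (negative) and no-cell (cytotoxicity) controls.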

HEK293T = assay: as above; details: MCC and control cell lines, CellTiter-Glo viability, 72 h; at 44.8 µM (top of the series) unless noted
In short: as §2

JCK = assay: qHTS profiling for inhibitors of Plasmodium falciparum proliferation (AID 504749); note: potency is the fitted concentration of half-maximal effect; details: P. falciparum in erythrocytes, SYBR Green DNA, 72 h; series mostly up to 28.7 µM
In short: (§3)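 SYBR Green fluorescence (ex 485 nm, em 535 nm) reports parasite DNA after 72 h compound exposure of infected red cells at 0.3% parasitemia, 2.5% hematocrit; signal normalized to 0.29 uM artemisinin and vehicle wells.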

N140 = assay: as above; details: P. falciparum in erythrocytes, SYBR Green DNA, 72 h; series mostly up to 28.7 µM
In short: as §3

P93_24 = assay: as above; details: P. falciparum in erythrocytes, SYBR Green DNA, 72 h; series mostly up to 28.7 µM
In short: as §3

P94_40 = assay: as above; details: P. falciparum in erythrocytes, SYBR Green DNA, 72 h; series mostly up to 28.7 µM
In short: as §3

PAD = assay: as above; details: P. falciparum in erythrocytes, SYBR Green DNA, 72 h; series mostly up to 28.7 µM
In short: as §3

PC15 = assay: as above; details: P. falciparum in erythrocytes, SYBR Green DNA, 72 h; series mostly up to 28.7 µM
In short: as §3

PC26 = assay: as above; details: P. falciparum in erythrocytes, SYBR Green DNA, 72 h; series mostly up to 28.7 µM
In short: as §3

PC49 = assay: as above; details: P. falciparum in erythrocytes, SYBR Green DNA, 72 h; series mostly up to 28.7 µM
In short: as §3

SC27B = assay: as above; details: P. falciparum in erythrocytes, SYBR Green DNA, 72 h; series mostly up to 28.7 µM
In short: as §3

TAB109 = assay: as above; details: P. falciparum in erythrocytes, SYBR Green DNA, 72 h; series mostly up to 28.7 µM
In short: as §3

TAB113 = assay: as above; details: P. falciparum in erythrocytes, SYBR Green DNA, 72 h; series mostly up to 28.7 µM
In short: as §3

TAB165 = assay: as above; details: P. falciparum in erythrocytes, SYBR Green DNA, 72 h; series mostly up to 28.7 µM
In short: as §3

W2 = assay: as above; details: P. falciparum in erythrocytes, SYBR Green DNA, 72 h; series mostly up to 28.7 µM
In short: as §3
Note: nearly all actives have a fitted effect of over 60% in size.

CC(C)(C)NCC(O)COc1cccc2c1CCC(=O)N2 (configuration not stated)
inactive: max response (CRL-7250) 4.08% | max response (HEK293) -0.291% | outcome (HaCat [1]) | max response (KB-3-1) 7.08% | max response (NIH3T3) 3.67% | outcome (HACAT [2])

C/C=C/C(=O)N(CC)c1ccccc1C
inactive: max response (CRL-7250) -6.75% | max response (HEK293) 0.227% | max response (HaCat [1]) 0.376% | max response (KB-3-1) 21.1% | max response (NIH3T3) 1.85%

CC(=O)N1C[C@H](O)C[C@H]1C(=O)O
inactive: outcome (CRL-7250) | max response (HEK293) 1.84% | max response (HaCat [1]) 4.9% | max response (KB-3-1) 8.51% | outcome (NIH3T3)

C[C@@H](c1ncncc1F)C(O)(Cn1cncn1)c1ccc(F)cc1F (some centres not stated)
inactive: max response (CRL-7250) -4.65% | max response (HEK293) 2.6% | outcome (HaCat [1]) | max response (KB-3-1) -2.08% | max response (NIH3T3) -3.08% | outcome (HACAT [2])

O=C(O)C(S)C(S)C(=O)O (configuration not stated)
inactive: max response (CRL-7250) -6.2% | max response (HEK293) -7.93% | max response (HaCat [1]) 3.59% | max response (KB-3-1) -23% | outcome (NIH3T3)

NS(=O)(=O)c1cc(C2(O)NC(=O)c3ccccc32)ccc1Cl (configuration not stated)
inactive: max response (CRL-7250) -0.145% | max response (HEK293) -4.45% | max response (HaCat [1]) 3.24% | max response (KB-3-1) -1.8% | outcome (NIH3T3)

CC(=O)OCC(=O)[C@@]1(O)CC[C@H]2[C@@H]3CCC4=CC(=O)C=C[C@]4(C)[C@@]3(F)[C@@H](O)C[C@@]21C
inactive: max response (CRL-7250) 2.22% | outcome (HEK293) | outcome (HaCat [1]) | max response (KB-3-1) 29.8% | max response (NIH3T3) 0.516% | outcome (HACAT [2]) | outcome (HEK293T)

O=C(O)/C=C/c1ccc(Cn2ccnc2)cc1
inactive: max response (CRL-7250) -1.04% | max response (HEK293) -1.65% | max response (HaCat [1]) 4.76% | max response (KB-3-1) 2.2% | outcome (NIH3T3)

O=C(/C=C/c1ccc(O)c(O)c1)O[C@@H]1C[C@@](OC(=O)/C=C/c2ccc(O)c(O)c2)(C(=O)O)C[C@@H](O)[C@@H]1O
inactive: max response (CRL-7250) -6.43% | max response (HEK293) -4.83% | outcome (HaCat [1]) | max response (KB-3-1) -0.0821% | max response (NIH3T3) -0.0883% | outcome (HACAT [2])

C=CCN1C[C@H](C(=O)N(CCCN(C)C)C(=O)NCC)C[C@@H]2c3cccc4[nH]cc(c34)C[C@H]21
inactive: outcome (CRL-7250) | max response (HEK293) 1.65% | max response (HaCat [1]) -1.25% | max response (KB-3-1) 6.36% | outcome (NIH3T3)

CC1(C)S[C@@H]2[C@H](N=CN3CCCCCC3)C(=O)N2[C@H]1C(=O)O
inactive: max response (CRL-7250) -6.32% | max response (HEK293) -2.19% | outcome (HaCat [1]) | max response (KB-3-1) -4.82% | outcome (NIH3T3) | outcome (HACAT [2])

CN1C(=O)CC(c2ccccc2)C1=O (configuration not stated)
inactive: max response (CRL-7250) 1.89% | max response (HEK293) -5.41% | outcome (HaCat [1]) | max response (KB-3-1) 0.936% | outcome (NIH3T3) | outcome (HACAT [2])

CC1(C)[C@@H](OC(=O)CCC(=O)O)CC[C@]2(C)[C@H]3C(=O)C=C4[C@@H]5C[C@@](C)(C(=O)O)CC[C@]5(C)CC[C@@]4(C)[C@]3(C)CC[C@@H]12
inactive: max response (CRL-7250) -5.85% | max response (HEK293) -0.807% | max response (HaCat [1]) 2.22% | max response (KB-3-1) -3.96% | outcome (NIH3T3)

Cn1cc(C(=O)[C@@H]2CCc3nc[nH]c3C2)c2ccccc21
inactive: outcome (CRL-7250) | max response (HEK293) 3.07% | outcome (HaCat [1]) | max response (KB-3-1) -12.7% | max response (NIH3T3) -0.574% | outcome (HACAT [2])

NC(=O)NC1NC(=O)NC1=O (configuration not stated)
inactive: outcome (CRL-7250) | max response (HEK293) -3.84% | outcome (HaCat [1]) | max response (KB-3-1) -5.62% | outcome (NIH3T3) | outcome (HACAT [2])

CC(CSC(=O)c1ccccc1)C(=O)N1C[C@@H](Sc2ccccc2)C[C@H]1C(=O)O (some centres not stated)
inactive: Potency (JCK) | Potency (N140) | Potency (P93_24) | Potency (P94_40) | Potency (PAD) | Potency (PC15) | Potency (PC26) | Potency (PC49) | Potency (SC27B) | Potency (TAB109) | Potency (TAB113) | Potency (TAB165) | Potency (W2) | max response (CRL-7250) -5.72% | outcome (HEK293) | outcome (HaCat [1]) | max response (KB-3-1) -11.1% | max response (NIH3T3) -0.681% | outcome (HACAT [2]) inactive [at 17.4 µM] | outcome (HEK293T) inactive [at 17.4 µM]

O=C(O)[C@@H]1[C@H]2C[C@H]3c4[nH]c5ccccc5c4CCN3C[C@@H]2CC[C@@H]1O
inactive: max response (CRL-7250) -7.72% | max response (HEK293) -7.97% | max response (HaCat [1]) 4.24% | max response (KB-3-1) 7.03% | outcome (NIH3T3)

CCOc1ccccc1O[C@H](c1ccccc1)[C@H]1CNCCO1
inactive: outcome (CRL-7250) | max response (HEK293) 2.57% | outcome (HaCat [1]) | max response (KB-3-1) 2.06% | max response (NIH3T3) 1.71% | outcome (HACAT [2])

CC(=O)OC[C@H]1O[C@@](COC(C)=O)(O[C@H]2O[C@H](COC(C)=O)[C@@H](OC(C)=O)[C@H](OC(C)=O)[C@H]2OC(C)=O)[C@@H](OC(C)=O)[C@@H]1OC(C)=O
inactive: Potency (JCK) | Potency (PC15) | Potency (PC26) | Potency (PC49) | Potency (W2) | max response (CRL-7250) 4.32% | max response (HEK293) -4.41% | outcome (HaCat [1]) | max response (KB-3-1) 2.32% | max response (NIH3T3) 2.21% | outcome (HACAT [2])
active: Potency (P94_40) 2820 nM
